High-throughput results from PubChem.
A selection: hits, their analogues and other compounds. The true share with any hit is near 27%.
CYP2C19 inhib – blockers of cytochrome P450 2C19 activity – biochemical, luminescence, ADME assay, primary screen. CYP2C19 Supersomes, luciferin-H EGE luminescence, 30 min. inhibition, % at 5 µM. 96,000 tested, 21% active;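 active = CYP2C19 inhibition above a set limit at 5 µM in the primary screen, cut at about 50% in these data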
sEH activator – soluble epoxide hydrolase activators, primary screen, biochemical, human sEH | Bifunctional epoxide hydrolase 2 (Homo sapiens), P34913 | purified human sEH enzymatic activity, activator screen | activation, % at 2 µM | 91,000 tested, 0.04% active | AID 717, 2007; in the data active = activation above about 37%
Target sequence (P34913 whole entry, looked up): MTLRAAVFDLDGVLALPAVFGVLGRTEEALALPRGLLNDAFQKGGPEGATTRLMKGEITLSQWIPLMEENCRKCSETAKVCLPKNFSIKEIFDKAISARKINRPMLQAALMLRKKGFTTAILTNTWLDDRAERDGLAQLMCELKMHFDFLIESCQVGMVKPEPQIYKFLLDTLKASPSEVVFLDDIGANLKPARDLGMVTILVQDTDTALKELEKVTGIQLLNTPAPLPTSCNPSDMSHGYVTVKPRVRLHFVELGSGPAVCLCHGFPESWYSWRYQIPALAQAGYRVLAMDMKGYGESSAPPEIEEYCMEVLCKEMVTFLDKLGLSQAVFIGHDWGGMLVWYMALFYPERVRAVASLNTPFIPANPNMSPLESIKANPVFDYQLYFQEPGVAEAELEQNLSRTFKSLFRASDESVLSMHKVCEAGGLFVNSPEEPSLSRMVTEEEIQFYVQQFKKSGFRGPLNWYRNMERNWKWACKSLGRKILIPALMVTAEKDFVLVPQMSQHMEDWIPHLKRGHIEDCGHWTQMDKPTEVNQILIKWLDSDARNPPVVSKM
sEH inh – soluble epoxide hydrolase inhibitors, primary screen, biochemical, human sEH | Bifunctional epoxide hydrolase 2 (Homo sapiens), P34913 | recombinant human sEH enzymatic activity assay | inhibition, % at 2 µM | 91,000 tested, 0.34% active | AID 707, 2007; in the data active = inhibition above about 80%
CYP2C9 act – human CYP2C9 activators, primary screen, biochemical, luminescence | Cytochrome P450 2C9 (Homo sapiens), P11712 | recombinant CYP2C9, luciferin-H conversion; stronger effect = higher value; factor 1 = untreated enzyme, 0 = blocked | activation factor at 5 µM | 96,000 tested, 1.4% active;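 active = activation factor of 2 or more for CYP2C9 at a 5 µM dose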
CYP2C9 inh – blockers of cytochrome P450 2C9 activity – biochemical, luminescence, ADME assay, primary screen; P11712; 96,000 tested, 20% active; CYP2C9 Supersomes, luciferin-H conversion; inhibition, % at 5 µM; AID 777, 2007;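 active = blocking of liver enzyme CYP2C9 beyond about 50% at 5 µM, limit read from the data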
CYP2C19 activ – human CYP2C19 activators, primary screen, biochemical, luminescence. Cytochrome P450 2C19 (Homo sapiens), P33261. recombinant CYP2C19, luciferin-H EGE luminescence; stronger effect = higher value; 0 = fully inhibited enzyme, 1 = untreated enzyme. activation factor at 5 µM. 96,000 tested, under 10 active;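 active = activation factor of at least 2 at 5 µM in the primary screen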
Large screens that a line does not name were inactive.

CCOc1cc(-c2ccc(N)c(OCC)c2)ccc1N	CYP2C19 inhib 98, CYP2C9 inh 91
O=C1CN(C(=O)CSc2nnc(-c3ccccc3)n2Cc2ccc3c(c2)OCO3)c2ccccc2N1	CYP2C19 inhib 63
CCOC(=O)CSc1nc2ccc(N3CCOCC3)cc2c(=O)n1Cc1ccccc1	CYP2C19 inhib 76, CYP2C9 inh 83
CC(C)c1[nH]nc2c1C(C(C)C)C(C#N)=C(N)O2 (centres undefined)	CYP2C19 inhib 58.7
CCc1ccc(NC(=O)Cc2cn(C)c3ccccc23)cc1	CYP2C9 act 2.5
CCCCN(C(=O)Cc1cccs1)c1nnc(-c2cccnc2)s1	none (no result: CYP2C19 inhib, CYP2C9 act, CYP2C9 inh, CYP2C19 activ)
COc1ccc(S(=O)(=O)N2CCC(O)(c3ccc4c(c3)OCO4)CC2)cc1	none
N#Cc1cc(-c2ccccc2)cnc1Cl	none (no result: sEH activator, sEH inh)
Cc1cccc(-c2nnc(SCc3ccc(C#N)cc3)n2Cc2ccco2)c1	none
COc1ccccc1N1CCN(C(c2cccs2)c2nnnn2C2CCCC2)CC1 (centres undefined)	CYP2C19 inhib 94, CYP2C9 inh 88
Clc1ccc(N2CCN(c3ncnc4c3oc3ccccc34)CC2)cc1	none (no result: sEH activator, sEH inh)
O=C(O)CCn1c(SCc2cccc3ccccc23)nc2ccccc21	CYP2C9 inh 66
CCC(CC)c1nnc(NC(=O)CN2C(=O)C3C4C=CC(C4)C3C2=O)s1 (centres undefined)	none
Cc1ccc(C)c(C(=O)CN2C(=O)CCC2=O)c1	none (no result: sEH activator, sEH inh)
Cc1cccc(NC(=O)Cn2cnc3ccc(S(=O)(=O)N4CCC(C)CC4)cc3c2=O)n1	none (no result: sEH activator, sEH inh)
O=C(NCc1cccs1)Nc1cccc(Cl)c1	none (no result: CYP2C19 inhib, CYP2C9 act, CYP2C9 inh, CYP2C19 activ)
CC12CCC(=O)N1c1c(sc3nc(N4CCOCC4)c4c(c13)CCCC4)C(=O)N2 (centres undefined)	CYP2C9 inh 68
O=C(O)CC(NC(=O)OCc1ccccc1)c1ccc(Br)cc1 (centres undefined)	none
C=CCn1c(SCC(=O)NCc2ccccc2)nnc1-c1ccccc1O	CYP2C19 inhib 71, CYP2C9 inh 74
O=C(Nc1ccccc1)c1n[nH]c(Cn2cncn2)n1	none
CCCc1ccc(-c2cc(NC(=O)CSc3n[nH]c(N)n3)n(-c3ccccc3)n2)cc1	CYP2C9 inh 58.4
CC1CC(NC(=O)C2(C)CC2(Cl)Cl)CC(C)(C)C1 (centres undefined)	none
Cn1ncc(Cl)c1C(=O)NC(=S)Nc1sc2c(c1C#N)CCCCC2	CYP2C9 inh 63.1
CCCN1CCN(C(=O)Cn2c(=O)oc3cc(S(=O)(=O)NCc4ccccc4)ccc32)CC1	none (no result: sEH activator, sEH inh)
Cc1ccc(SCc2[nH]nc3c2C(C(C)C)C(C#N)=C(N)O3)cc1 (centres undefined)	CYP2C9 inh 52.5
CCOC(=O)c1ccccc1NS(=O)(=O)c1ccc(S(=O)(=O)N2CCCC2)cc1	CYP2C19 inhib 97, CYP2C9 inh 91 (no result: sEH activator, sEH inh)
C=CCOc1ccc(CNC(C)(C)CO)cc1OCC	none
CCOc1ccc(NC(=O)CNc2ccc(C)cc2Cl)cc1	CYP2C19 inhib 77.7
Cc1noc2ncnc(Oc3ccccc3)c12	CYP2C19 inhib 75.9
CC12CCC(C(=O)NCc3ccccc3)(OC1=O)C2(C)C (centres undefined)	none
CCc1ccc(C2CC(=O)NC(SCC(=O)OC(C)C)=C2C#N)cc1 (centres undefined)	CYP2C19 inhib 87, CYP2C9 inh 93
COc1cccc(N(CC(=O)N2CCN(C)CC2)S(=O)(=O)c2ccccc2)c1	none
COCCN1Cc2cccc(C(=O)N3CCN(c4ccccc4)CC3)c2C1=O	none
COc1cccc2cc(C(=O)NC(C)C3CCCO3)c(=O)oc12 (centres undefined)	none
Cc1[nH]c2ccccc2c1C1(O)C(=O)N(C(C)C)c2ccccc21 (centres undefined)	CYP2C19 inhib 94.6
C=CCN1C(=O)C(Cc2ccc(C)cc2)S/C1=N/N=C/c1ccco1 (centres undefined)	none
Cc1ccc(-c2c(C#N)c(N)n3c(nc4ccccc43)c2C#N)cc1	CYP2C9 inh 64
COc1ccc(Cl)cc1S(=O)(=O)N1CCN(Cc2ccc3c(c2)OCO3)CC1	CYP2C19 inhib 73.8
COc1ccc(O)c(C(=O)c2cnc3onc(C)c3c2)c1	CYP2C19 inhib 83
COc1ccc2nc(NC(=O)CCc3nc(-c4ccccc4F)no3)sc2c1	none
NNC(=O)c1cnn(Cc2ccccc2)c1N	sEH inh 87 (no result: CYP2C19 inhib, CYP2C9 act, CYP2C9 inh, CYP2C19 activ)
CCOC(=O)N1CCN(Cc2ccccn2)CC1	none
O=C(CSc1oc(-c2ccco2)nc1S(=O)(=O)c1ccccc1)NCC1CCCO1 (centres undefined)	none (no result: CYP2C19 inhib, CYP2C9 act, CYP2C9 inh, CYP2C19 activ)
Clc1ccc(C(c2nnnn2C2CCCC2)N2CCSCC2)cc1 (centres undefined)	CYP2C19 inhib 63, CYP2C9 inh 79
c1ccc(-c2c[nH]c3[n+]2CCCCC3)cc1	CYP2C19 inhib 55
CN(C)S(=O)(=O)c1cccc(COC(=O)C2=COCCO2)c1	none
O=C(CCCCCCN1C(=O)c2ccccc2C1=O)Nc1nccs1	none (no result: CYP2C19 inhib, CYP2C9 act, CYP2C9 inh, CYP2C19 activ)
CCOC(=O)c1c(NC(=O)OC)sc(C(=O)N(CC)CC)c1C	CYP2C19 inhib 56, CYP2C9 inh 67
NC(=O)c1ccccc1OCC(=O)NC12CC3CC(CC(C3)C1)C2	none
Cc1ccc(-c2nnc(SCC(=O)Nc3ccc4c(c3)oc3ccccc34)n2C)c(Cl)c1	CYP2C9 inh 59
COc1ccc(S(=O)(=O)N2CC3C4C=CC(C4)C3C2)cc1 (centres undefined)	CYP2C19 inhib 58
O=C(CC1NCCNC1=O)OCc1ccccc1 (centres undefined)	none
O=C(CCc1nc2ccccc2c(=O)[nH]1)N1CCN(C/C=C/c2ccccc2)CC1	CYP2C9 inh 51.8
CCOC(=O)NC(=O)CSc1nc2ccc(OCC)cc2[nH]1	none
COc1ccc(OCCCC(=O)N2CCCc3ccccc32)cc1	CYP2C19 inhib 98, CYP2C9 inh 83
O=C(Nc1cccc(Cl)c1)OCc1cn(-c2ccc(Cl)cc2)nn1	none (no result: CYP2C19 inhib, CYP2C9 act, CYP2C9 inh, CYP2C19 activ)
